In PubChem BioAssay AID2642 (Johns Hopkins Ion Channel Center, 2010) one finds B-score data, which are given here for 107 compounds.

About 3,900 (1.3%) of roughly 310,000 compounds were called active.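 The calls were made as follows: active = compounds whose thallium flux B-score, printed positive for inhibition, exceeds three library SD while starting fluorescence stays within three; inactive = the rest.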 Many of the other results were omitted from the sample, so actives are more common in it than they were.

The test deals with Potassium voltage-gated channel subfamily KQT member 1 (Homo sapiens) (UniProt P51787). The experiment in a line: inhibitors of human KCNQ1 channel, primary screen, cell-based, thallium flux, high-throughput (AID 2642).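 Also: channel opened by potassium depolarization with thallium stimulus after 20 min compound exposure.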 As to conditions: CHO-K1 KCNQ1, FluxOR thallium flux fluorescence, at 10 µM; hits give high values.
Sequence of Potassium voltage-gated channel subfamily KQT member 1 (Homo sapiens) (P51787 whole entry, looked up): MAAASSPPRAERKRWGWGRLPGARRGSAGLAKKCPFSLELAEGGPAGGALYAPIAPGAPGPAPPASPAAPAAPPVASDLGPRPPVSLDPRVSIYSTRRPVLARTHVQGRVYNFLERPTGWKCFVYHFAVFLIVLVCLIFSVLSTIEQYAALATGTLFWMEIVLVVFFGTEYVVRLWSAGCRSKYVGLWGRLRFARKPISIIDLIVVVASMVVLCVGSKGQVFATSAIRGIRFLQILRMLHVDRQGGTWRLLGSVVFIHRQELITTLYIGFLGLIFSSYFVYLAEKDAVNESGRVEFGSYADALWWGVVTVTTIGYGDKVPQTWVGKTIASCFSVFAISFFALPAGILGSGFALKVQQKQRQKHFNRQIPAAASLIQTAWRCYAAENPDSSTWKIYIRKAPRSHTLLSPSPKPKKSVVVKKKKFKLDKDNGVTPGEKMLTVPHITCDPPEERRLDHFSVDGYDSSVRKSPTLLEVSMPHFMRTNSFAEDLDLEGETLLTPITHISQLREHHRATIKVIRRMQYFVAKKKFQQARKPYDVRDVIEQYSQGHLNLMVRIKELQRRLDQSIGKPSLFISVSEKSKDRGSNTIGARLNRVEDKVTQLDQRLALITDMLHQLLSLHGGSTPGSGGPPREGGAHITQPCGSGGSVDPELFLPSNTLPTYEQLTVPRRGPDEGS
Consider `CC(=O)c1c(C)n(-c2ccc(C)cc2)c2ccc(O)cc12`, for which the B-score result was “inactive”.

Take `CC(OC(=O)CN1C(=O)COc2ccccc21)C(=O)NCc1ccc(F)cc1` (configuration not stated): the B-score entry was “inactive”.

On to `CCc1ccc(NC(=O)CCNS(=O)(=O)c2cccs2)cc1`, for which the B-score entry was “inactive”.

`COc1cc(S(=O)(=O)N2CCOCC2)ccc1NC(=O)COc1ccc(N(C)S(=O)(=O)c2ccc(C)cc2)cc1`: the B-score is 13 (active).

Turning to `CCc1nnc(NC(=O)CSc2nnc(COc3ccc(C#N)cc3)n2-c2ccccc2)s1`, the B-score entry is “inactive”.

On to `COc1ccc(-c2cc(C(F)(F)F)nc(S(C)(=O)=O)n2)cc1OC`, for which the B-score was 7 (active).

Take `CC(C)C[C@H](NC(=O)N1CCn2c1nc1ccccc12)C(=O)NC1CC1`: the B-score result is “inactive”.

As to `NC(=O)c1ccc(NC(=O)COC(=O)C(Cc2ccccc2)NC(=O)c2ccccc2)cc1` (configuration not stated), the B-score was 6 (active).

Turning to `Cc1cc(C)c(NC(=O)c2oc3ccccc3c2COc2ccccc2)c(C)c1`, the B-score was 10 (active).

Take `CCOC(=O)CSC1=C(C#N)C(c2sccc2C)CC(=O)N1` (configuration not stated): the B-score result was “inactive”.

As to `COCc1cc(C)n(CC(=O)NCC2CCCO2)c(=O)c1C#N` (configuration not stated), the B-score was 6 (active).

For `COc1ccc(CCNC(=O)CN(c2ccccc2)S(C)(=O)=O)cc1`, the B-score entry was “inactive”.

In the case of `CNC(=O)c1ccsc1NC(=O)c1ccc(S(=O)(=O)N2CCOCC2)cc1`, the B-score result was “inactive”.

Regarding `NS(=O)(=O)c1cc(C(=O)NCCOc2ccccc2)c(Cl)cc1Cl`, the B-score result is “inactive”.

Consider `CCCCSCCCNC(=O)C1CCC(CNS(=O)(=O)c2ccc(NC(C)=O)cc2)CC1` (configuration not stated), for which the B-score result was “inactive”.

In the case of `NS(=O)(=O)c1ccc(CCNC(=O)CNC(=O)Cc2ccccc2)cc1`, the B-score entry was “inactive”.

As for `c1ccc2c(NC3C4CC5CC(C4)CC3C5)nc(N3CCOCC3)nc2c1` (configuration not stated), the B-score result is “inactive”.

For the compound `COc1ccc(S(=O)(=O)N2CCN(C(=S)NCC3CCCO3)CC2)cc1OC` (configuration not stated), the B-score entry was “inactive”.

As to `O=C(CN1CCN(c2ccccn2)CC1)Nc1ccc(Br)cc1`, the B-score result is “inactive”.

Consider `CN1CCN(C2=NCCO2)CC1`, for which the B-score result was “inactive”.

Consider `CC(C)CNc1ncnc2c1cnn2Cc1ccc(Cl)cc1`, for which the B-score result was “inactive”.

Take `CCOC(=O)C1CCN(Cc2nnc(-c3cccc(Br)c3)o2)CC1`: the B-score result was “inactive”.

Take `Cc1cccc(-n2cc(CN3CCN(C(=O)c4ncn[nH]4)CC3)c(-c3cccc(F)c3)n2)c1`: the B-score is 10 (active).

In the case of `CC1(c2nnc(Cc3ccccc3)o2)CC(c2ccccc2F)=NO1` (configuration not stated), the B-score result was “inactive”.

For the compound `Cc1nn(-c2ncc(C(F)(F)F)cc2Cl)c(=O)n1-c1ccccc1`, the B-score result was “inactive”.

Turning to `Cc1ccc(S(=O)(=O)c2c(COC(=O)c3cccc(Cl)c3)c(-c3ccccc3)nn2C)cc1`, the B-score result was “inactive”.

Consider `O=C(NC(Nc1nc2ccc([N+](=O)[O-])cc2s1)(C(F)(F)F)C(F)(F)F)c1ccccc1`, for which the B-score is 8 (active).

As to `O=S(=O)(c1ccc(Cl)cc1)c1nc(-c2ccco2)oc1N1CCCCC1`, the B-score result was “inactive”.

Turning to `COCc1c(C(=O)OCc2c(C)noc2C)oc2ccccc12`, the B-score result is “inactive”.

As for `COc1cc(N2C(=O)c3ccccc3C2=O)c(Cl)cc1C(=O)OCC(=O)N1CCOCC1`, the B-score result was “inactive”.

For `Cc1ccc(-c2nn(-c3ccccc3)cc2CN(Cc2ccccc2)C(=O)CCC(=O)O)o1`, the B-score entry was “inactive”.

Turning to `COC(=O)c1ccc(NC(=O)c2ccccc2NS(=O)(=O)c2ccccc2)cc1`, the B-score result is “inactive”.

Take `C=CCSc1nc(N)cc(=O)[nH]1`: the B-score result is “inactive”.

In the case of `COc1cccc(/C=N/Nc2ncc(C(F)(F)F)cc2Cl)c1O`, the B-score result was “inactive”.

For `CCOn1c(SC(C)C)nc2ccccc2c1=O`, the B-score result was “inactive”.

`Cc1cc(N2C(=O)C(O)=C(C(=O)c3ccc(C)o3)C2c2ccc(OCc3ccccc3)cc2)no1` (configuration not stated): the B-score entry is “inactive”.

On to `Cc1cc(C)cc(NC(=S)NCc2ccc(F)cc2)c1`, for which the B-score entry was “inactive”.

Regarding `CCNS(=O)(=O)c1ccc(NC(=O)Nc2cccc(C(F)(F)F)c2)cc1`, the B-score entry was “inactive”.

As to `COc1ccc(/C=N/n2c(C)cc(C)cc2=O)cc1`, the B-score entry is “inactive”.

Regarding `Cc1cccc(NC(=O)NC(=S)NC(=O)c2ccccc2)c1`, the B-score result is “inactive”.

Regarding `CCNS(=O)(=O)c1ccc(NC(=O)Nc2cccc(OC)c2)cc1`, the B-score entry was “inactive”.

Turning to `CCCC(C)C(=O)Nc1ccc(NC(C)=O)cc1` (configuration not stated), the B-score entry was “inactive”.

`COC(=O)c1ccc(COC(=O)C2CCN(S(=O)(=O)c3c(Cl)cccc3Cl)CC2)o1`: the B-score entry was “inactive”.

With `CC(=O)NCc1ccc(S(=O)(=O)NC2CCN(Cc3ccccc3)CC2)cc1`, the B-score result is “inactive”.

As to `CCOC(=O)c1cnc(SC)nc1Sc1ccc(Cl)cc1Cl`, the B-score is 6 (active).

In the case of `Cc1cccc(C(=O)NNC(=O)CSc2nnc(C(C)C)n2C)c1`, the B-score entry is “inactive”.

`O=S(=O)(c1cccc2nonc12)N1CCN(c2cccc(Cl)c2)CC1`: the B-score entry was “inactive”.

`Cc1cc(CNC(=O)c2cccc([N+](=O)[O-])c2)c2ccccc2n1`: the B-score result is “inactive”.

Turning to `COc1ccccc1C(=O)NC(CCSC)C(=O)NNC(=O)c1csc(N2CCOCC2)n1` (configuration not stated), the B-score result is “inactive”.

With `CC(=O)N1CCCc2cc(S(=O)(=O)N3CCCC(C(=O)N4CCN(c5cccc(Cl)c5)CC4)C3)ccc21` (configuration not stated), the B-score was 8 (active).

As for `COc1cc(C(=O)N/C(=C\c2cn(C)c3ccccc23)C(=O)N2CCOCC2)cc(OC)c1OC`, the B-score entry is “inactive”.

Take `CCC(C)(C)NC(=O)/C=C/c1cc(OC)c(OC)c(S(=O)(=O)N2CCc3ccccc32)c1`: the B-score result was “inactive”.

Consider `COc1ccc(C2C(C#N)=C(/N=C/N3CCOCC3)OC3=C2C(=O)CC(C)(C)C3)cc1OC` (configuration not stated), for which the B-score result was “inactive”.

`CCCOc1cccc(C(=O)Nc2ccccc2C(=O)N2CCN(C)CC2)c1`: the B-score entry is “inactive”.

Regarding `Cc1c(OC(C)C(=O)NCC2CCC(C(=O)O)CC2)ccc2c1oc(=O)c1ccccc12` (configuration not stated), the B-score entry is “inactive”.

Take `Cc1nc(N2CCOCC2)c2c(C)c(C(=O)Nc3ccc(C(F)(F)F)cc3)sc2n1`: the B-score result is “inactive”.

With `COc1ccc(-c2oc3ncn(Cc4ccco4)c(=N)c3c2-c2ccc(OC)cc2)cc1`, the B-score is 9 (active).

In the case of `O=C(Cc1ccsc1)N1CCN(S(=O)(=O)c2cc(C(F)(F)F)cc(C(F)(F)F)c2)CC1`, the B-score result is “inactive”.

On to `Cc1cc(C)c(S(=O)(=O)N2CCCC2CNC(=O)c2ccc3c(c2)OCO3)c(C)c1` (configuration not stated), for which the B-score entry is “inactive”.

Turning to `CCCCCCCCCCCCN1C(=O)CSC1c1cccnc1` (configuration not stated), the B-score was 9 (active).

For the compound `CCN(CC)S(=O)(=O)c1ccc(OC(C)C)c(N)c1`, the B-score entry is “inactive”.

In the case of `COc1ccc(/C=C(\NC(=O)c2ccc(OCC(C)C)cc2)C(=O)OCc2ccco2)cc1`, the B-score entry is “inactive”.

`Cc1nc(C(=O)Nc2ccc(Cl)cc2)sc1C1(C)CC(c2ccccc2)=NO1` (configuration not stated): the B-score is 6 (active).

`CCC(O)C1CCN(Cc2cn(-c3ccc(OC)cc3)nc2-c2cccc(F)c2)CC1` (configuration not stated): the B-score entry was “inactive”.

For `CCc1ccccc1NC(=O)/C(=C/c1ccccc1)c1ccccc1`, the B-score result is “inactive”.

On to `CCc1ccc(OCC(=O)NCC(c2ccc(Cl)cc2)N2CCCCC2)cc1` (configuration not stated), for which the B-score result is “inactive”.

Take `O=C(Nc1nc(-c2ccco2)c(-c2ccco2)s1)c1ccco1`: the B-score result was “inactive”.

Take `O=C(O)Cc1ccc(NC(=O)Nc2cccc3ccccc23)cc1`: the B-score entry was “inactive”.

Consider `S=C(NCCc1ccccc1)NCC1CCCO1` (configuration not stated), for which the B-score result was “inactive”.

As to `c1ccc2c(c1)C(=NC1CCCCC1)NC2=NC1CCCCC1`, the B-score was 6 (active).

In the case of `N#Cc1ccc(CSc2ncccn2)cc1`, the B-score entry was “inactive”.

`Cc1noc(C)c1CSCC(=O)N(CCC(C)C)c1c(N)n(Cc2ccccc2)c(=O)[nH]c1=O`: the B-score result is “inactive”.

Take `CN(C)NC(=O)c1csnc1-c1c(Cl)cccc1Cl`: the B-score entry is “inactive”.

In the case of `CN(C(=O)c1ccccc1)c1nccnc1C#N`, the B-score result was “inactive”.

Regarding `Cc1noc(C)c1CSCC(=O)Nc1nc2ccc(Oc3ccccc3)cc2s1`, the B-score is 8 (active).

With `OCCC1CN(Cc2cccc(O)c2)CCN1CCc1ccccc1` (configuration not stated), the B-score entry was “inactive”.

For the compound `Cc1ccccc1-n1cc(CNC(=O)C2CCC(=O)N(C3CC3)C2)cn1` (configuration not stated), the B-score result was “inactive”.

As for `Cc1ccc(S(=O)(=O)N(C)C)cc1NC(=O)COC(=O)c1c(C)noc1C`, the B-score result is “inactive”.

Regarding `CC(/C=C/c1ccccc1)=N\NC(=O)C1CC1(C)c1ccccc1` (configuration not stated), the B-score is 9 (active).

Regarding `Cc1ccc(-n2ncc(C(=O)NC3CC3)c2C2CCN(C(=O)OC(C)(C)C)CC2)c(C)c1`, the B-score result is “inactive”.

As to `C=C(C)C(=O)Nc1cccc(C(C)=O)c1`, the B-score result is “inactive”.

Consider `COc1ccc(S(=O)(=O)NCCCCOc2ccc(Cl)cc2)cc1`, for which the B-score is 9 (active).

Take `CC(C)(O)C#Cc1ncc(C(F)(F)F)cc1Cl`: the B-score entry was “inactive”.

Consider `CCn1c(/C=C/Nc2ccccc2)[n+](CC)c2ccc(C(=O)OCC(F)(F)F)cc21`, for which the B-score was 9 (active).

With `CCc1nnc(NC(=O)CCCSc2nc3ccccc3[nH]2)s1`, the B-score result was “inactive”.

For the compound `COCCSc1nnc(NC(=O)c2cc(OC)c(OC)cc2[N+](=O)[O-])s1`, the B-score entry was “inactive”.

Regarding `CCOC(=O)N1CCN(CCC(=O)Nc2ccccc2)CC1`, the B-score result is “inactive”.

Consider `CNC(=O)c1ccsc1NC(=O)c1ccc(S(=O)(=O)N2CCc3ccccc32)cc1`, for which the B-score is 7 (active).

Take `O=C(Cc1cccc2ccccc12)NNC(=O)Nc1ccc(Cl)cc1`: the B-score is 6 (active).

`Cc1csc(NC(=O)CSc2nnc(-c3cccnc3)o2)n1`: the B-score result was “inactive”.

Consider `COc1ccc(CC(NC(C)=O)C(=O)NC2CCN(C(=O)c3ccc(Cl)cc3)CC2)cc1` (configuration not stated), for which the B-score entry is “inactive”.

For the compound `N#Cc1c(-c2ccccc2)c(-c2ccccc2)n[nH]c1=O`, the B-score entry is “inactive”.

Turning to `Cc1nnc2n1N=C(c1ccc3c(c1)NC(=O)CO3)CS2`, the B-score result was “inactive”.

For `CCn1c(SCCC(C)C)nnc1-c1c[nH]c2ccccc12`, the B-score was 6 (active).

Consider `COc1ccc(-c2nn(-c3ccccc3)cc2C(=O)Nc2nc(CC(C)=O)ns2)cc1`, for which the B-score result is “inactive”.

Turning to `CN(CCOc1ccc(Br)cc1)CC(=O)Nc1cccc(S(=O)(=O)NC2=NCCC2)c1`, the B-score result was “inactive”.

Consider `COc1ccccc1CC(=O)NCCc1c[nH]c2ccccc12`, for which the B-score entry was “inactive”.

For the compound `COc1ccc(Nc2ncnc3ccc(Br)cc23)c(OC)c1`, the B-score result was “inactive”.

As for `CCCCn1c(SCc2ncc(-c3ccccc3)o2)nc2cc(S(N)(=O)=O)ccc21`, the B-score entry is “inactive”.

Regarding `Cc1cccc(NC(=S)NC23CN4CN(CN(C4)C2)C3)c1`, the B-score result is “inactive”.

On to `CC(C)c1ccc(NC(=O)NC2CCCCC2)cc1`, for which the B-score result was “inactive”.

For `Cn1nccc1CNC(=O)c1ccnn1C`, the B-score result was “inactive”.

As to `CCC(=O)N1CCC(C(N)=O)(N2CCCCC2)CC1`, the B-score result was “inactive”.

For `Cc1ccc(N(CC(=O)Nc2cccc(N(C)S(C)(=O)=O)c2)S(C)(=O)=O)cc1`, the B-score entry was “inactive”.

As for `Cc1nn(CC(=O)NCC2CCCO2)c(=O)c2cc3ccccc3n12` (configuration not stated), the B-score result is “inactive”.

Take `Cc1cc(C)cc(N(CC(=O)N2CC=C(c3ccccc3)CC2)S(=O)(=O)c2c(C)noc2C)c1`: the B-score is 6 (active).

`CCOC(=O)N1CCN(C(=O)c2ccc3c(c2)N(Cc2ccc(C)cc2)CCS3)CC1`: the B-score entry was “inactive”.
